Consider five compounds from PubChem BioAssay AID488832 (National Center for Advancing Translational Sciences (NCATS), 2010).

Molecules are shown by their SMILES. Results filed as inconclusive are left out. Where a call stands in place of a potency, no number is given. Calls of active or inactive are those of the source. Calls follow the shape of the dose curve; as a rule, active = well fitted activation curve with a large enough effect; inconclusive = small, poorly fitted or top-dose-only effect; inactive = no such curve, though single readings can be large or run the other way.

This assay can be described thus: Confirmation Concentration-Response Assay for Enhancers of SMN2 Splice Variant Expression for Further Probe SAR. To be noted: HEK293 SMN2 exon7-luciferase splicing reporter, luminescence, 30-36 h; series mostly up to 46.1 µM. An excerpt:
NIH Chemical Genomics Center [NCGC] NIH Molecular Libraries Probe Production centers Network [MLPCN] MLPCN Grant: R03 MH084179-01 Assay Submitter (PI): Elliot Androphy NCGC Assay Overview: Spinal muscular atrophy (SMA) is caused by insufficient levels of the survival motor neuron protein SMN. The SMN locus on chromosome 5q13 contains two inverted copies of SMN called SMN1 and SMN2 which are 99% identical at the amino acid level. SMN1 is a fully functional protein and SMN2 skips exon 7 90% of the time. Skipping of exon 7 produces non-functional protein product. 10% of the SMN2 protein includes exon 7 and is fully functional. In the SMA disease state, mutations in the SMN1 locus are the cause of the disease state. Because only 10% of SMN2 is of the fully functional form, it is not sufficient to overcome the deficiency produced by the loss of the SMN1 product. A therapy that either increase the amount of SMN2 product made or to increase the inclusion of exon 7 has been proposed for the treatment of SMA. We have designed an assay to identify small molecules that can increase the amount of functional SMN2 product by appending a luciferase reporter gene after the native SMN2 gene, such that inclusion of exon 7 in the expressed product places the luciferase sequence in frame, thus generating functional luciferase enzyme.
NCGC Assay Protocol Summary: This screen utilizes a luciferase reporter gene assay, combining the promoter with the major portion of the native SMN2 cDNA (exons 1 -7, intron 8 , exon 8 fused to luciferase) stably expressed in HEK293 cells. Compounds that increase luciferase signal presumably enhance expression of the functional SMN2 splice variant. Passaging media contained DMEM w/ glutamax (+phenol red) 10% FCS, 1x pen/strep, 200 ug/ml hygro, 1x sodium pyruvate. Assay media contained DMEM w/ glutamax (-phenol red) 10% FCS, 1x pen strep, 1x pyruvate Sequence, Parameter, Value, Description (1) Cells, 5 uL, 2000 cells/well, 1536 TC treated White solid bottom plate (2) Time, 10-12 hours, 37C 5% CO2 (3) Compound, 23 nl, MLSMR Library (4) Control Compound, 23 nL, Sodium butyrate st 4.5mM (final) conc (5) Time, 30-36 hours, 37C 5% CO2 (6) Reagent, 3 ul, One Glo (TM) from Promega (7) Time, 5-15 minutes, Room temp (8) Detector, Viewlux: luminescent read, 60 second integration, high speed 2x binning Keywords: Spinal muscular atrophy, SMA, SMN2, high throughput screening, MLSMR, MLPCN, NIH Roadmap, qHTS and NCGC
As to `Nc1nc(N)c2c(OCC3CCN(Cc4ccccc4F)CC3)cccc2n1`, the Potency entry was “inactive”.
`CN(C)c1cccc(-c2nccc(N3CCC(C(N)=O)CC3)n2)c1`: the Potency is 12.2 µM (active).
Consider `NC(=O)C1CCN(c2ncc(-c3ccc(Cl)cc3)s2)CC1`, for which the Potency is 0.137 µM (active).
Take `N#Cc1ccccc1-c1csc(N2CCC(C(N)=O)CC2)n1`: the Potency entry is “inactive”.
As to `O=C(NCc1ccccc1)C1CCN(c2nc(-c3ccc(Br)cc3)cs2)CC1`, the Potency result is “inactive”.
